FBA Mtb inh – inhibitors of M. tuberculosis fructose-bisphosphate aldolase; actives 2.3% (n = 360,000); P9WQA3; inhibition, % at 1 µM; purified M. tuberculosis FBA, fluorescence read-out; AID 588726
Target sequence (P9WQA3 whole entry, looked up): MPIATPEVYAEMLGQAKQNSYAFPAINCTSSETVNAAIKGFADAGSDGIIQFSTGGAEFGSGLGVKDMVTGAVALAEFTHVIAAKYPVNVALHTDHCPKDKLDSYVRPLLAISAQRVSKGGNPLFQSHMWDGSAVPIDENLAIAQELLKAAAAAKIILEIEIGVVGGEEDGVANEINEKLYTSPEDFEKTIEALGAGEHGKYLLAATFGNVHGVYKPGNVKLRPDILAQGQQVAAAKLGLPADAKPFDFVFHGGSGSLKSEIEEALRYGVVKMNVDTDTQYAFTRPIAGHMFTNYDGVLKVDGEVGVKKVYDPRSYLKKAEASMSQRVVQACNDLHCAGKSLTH
RecA splice inh – inhibitors of M. tuberculosis RecA intein splicing; P9WHJ3; cell-free RecA intein splicing, fluorescence; inhibition, % (concentration not given with the values); actives 0.75% (n = 290,000); AID 2221; in the data active = inhibition above about 30%
Rv3671c protease – inhibitors of M. tuberculosis serine protease Rv3671c | inhibition, % at 5.96 µM | actives 0.048% (n = 320,000) | AID 2606 | P9WHR9; in the data active = inhibition above about 38%;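 also: extracellular domain of Rv3671c used as enzyme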
UGM FP inh – inhibitors of M. tuberculosis UDP-galactopyranose mutase. inhibition, % at 10 µM. purified UGM, fluorescence polarization probe displacement. actives 0.06% (n = 320,000). AID 504406. P9WIQ1; in the data active = inhibition above about 10%, passing the limit was not always enough
Target sequence (P9WIQ1 whole entry, looked up): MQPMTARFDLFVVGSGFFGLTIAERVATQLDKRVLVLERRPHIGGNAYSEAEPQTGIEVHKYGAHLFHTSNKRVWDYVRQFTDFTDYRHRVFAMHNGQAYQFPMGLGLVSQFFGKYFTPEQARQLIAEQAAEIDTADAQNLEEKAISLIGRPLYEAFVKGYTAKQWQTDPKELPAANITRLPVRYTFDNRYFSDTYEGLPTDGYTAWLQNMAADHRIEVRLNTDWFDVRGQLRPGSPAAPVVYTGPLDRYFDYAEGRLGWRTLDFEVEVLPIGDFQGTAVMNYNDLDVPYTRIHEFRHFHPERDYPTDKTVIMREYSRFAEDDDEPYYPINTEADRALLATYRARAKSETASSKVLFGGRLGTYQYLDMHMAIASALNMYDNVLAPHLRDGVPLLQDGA
GDH-TPI counter-1 – GDH-TPI coupled enzyme inhibition counter-screen; inhibition, % at 4.8 µM; GDH-TPI coupled enzyme counterscreen, NADH absorbance; actives 1.2% (n = 360,000); in the data active = inhibition above about 30%
Mtb bLac sens – beta-lactam sensitization of Mtb H37Rv; M. tuberculosis H37Rv growth with meropenem, percent inhibition; inhibition, % at 25 µM; actives 0.27% (n = 330,000); call rule not given here;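 also: growth measured after seven days incubation then overnight dye step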
Mtb FBA inh conf – Mtb FBA inhibition, confirmed; actives 78% (n = 5,600); purified M. tuberculosis FBA, fluorescence read-out; inhibition, % at 1 µM; shares compounds with FBA Mtb inh
GDH-TPI counter-2 – counter-screen for M. tuberculosis FBA inhibitors: GDH-TPI coupled enzyme inhibition. shares compounds with FBA Mtb inh. GDH-TPI coupled enzyme counterscreen, fluorescence. inhibition, % at 1 µM. actives 81% (n = 5,600). AID 652141; in the data active = inhibition above about 10%
Each line names hits and unclear results; the compound was inactive in the other large screens (follow-up assays come after a bar, where shown). Only some compounds are listed: those with a hit (about 4% of all), similar ones and a draw of the others. Rule as the data show it, unless noted: active = inhibition above about 27%; inactive = the rest.

O=c1[nH]c2cc3c(cc2cc1CN(Cc1nnnn1CC1CCCO1)C1CCCC1)OCO3 (centres undefined)	FBA Mtb inh 76 | Mtb FBA inh conf 33 | GDH-TPI counter-2 29
CSc1nnc(-c2sc(-c3ccccc3)nc2C)n1C	FBA Mtb inh 54 | Mtb FBA inh conf inactive | GDH-TPI counter-2 inactive
COCC(C)OC(=O)c1c(N)n(CC(C)C)c2nc3ccccc3nc12 (centres undefined)	FBA Mtb inh 99.4 | Mtb FBA inh conf inactive | GDH-TPI counter-2 inactive
Cc1ccc2[nH]c(=O)c3cc(C(=O)N(C)Cc4ccco4)sc3c2c1	FBA Mtb inh 51 | Mtb FBA inh conf 187 | GDH-TPI counter-2 135
Cc1ccc(C2OC34CCCCCC3C(C#N)(C(=N)O4)C2(C#N)C#N)cc1 (centres undefined)	FBA Mtb inh 70 | Mtb FBA inh conf 119 | GDH-TPI counter-2 102
Cn1c(-c2ccc(Cl)cc2)ccc(C#N)c1=O	none
Cc1c2ccccc2nc2ccccc12	FBA Mtb inh 64 | Mtb FBA inh conf 199 | GDH-TPI counter-2 123
CCS(=O)(=O)Nc1ccc(C2=NN(S(C)(=O)=O)C(c3cccs3)C2)cc1 (centres undefined)	FBA Mtb inh 93.2 | Mtb FBA inh conf 56.9 | GDH-TPI counter-2 44.6
N#CC(C#N)=C1NC(N)=C(C#N)C(c2ccccc2)=C1C#N	FBA Mtb inh 71.2, GDH-TPI counter-1 32.6 | Mtb FBA inh conf 86.1 | GDH-TPI counter-2 74.4
CCCCC(=O)Nc1cc2nn(-c3ccc(OC)cc3)nc2cc1C	FBA Mtb inh 27 | Mtb FBA inh conf 151 | GDH-TPI counter-2 121
CCc1nnc(NS(=O)(=O)c2ccc(NC(=S)NC(=O)/C=C/c3ccccc3)cc2)s1	none
CCc1ccc(/C=N/NC(=O)c2cc(-c3ccccc3OC)nc3ccccc23)s1	none
CC(=NCCO)c1c(O)n(C2CCCCC2)c(=O)[nH]c1=O	none
Cc1cc(=O)oc2c(C)c(OC3CCCCC3=O)ccc12 (centres undefined)	FBA Mtb inh 39.2 | Mtb FBA inh conf active | GDH-TPI counter-2 192.3
O=C(O)c1cc(-c2ccc(/C=C3/SC(=S)N(Cc4ccccc4)C3=O)o2)ccc1Cl	none (no result: RecA splice inh, Rv3671c protease, UGM FP inh, Mtb bLac sens)
Brc1c(CSc2nc3ccccc3o2)nc2ncccn12	FBA Mtb inh 63 | Mtb FBA inh conf 63 | GDH-TPI counter-2 43
Cc1c(/C=N/NC(=O)c2ccccc2O)c2ccccn2c1C(=O)c1ccc(F)cc1	none (no result: UGM FP inh)
CC(=NCc1ccco1)c1c(O)n(C2CCCCC2)c(=O)[nH]c1=O	none
COc1ccccc1OCC(=O)Nc1ccc(-c2nnc(-c3ccco3)o2)cc1	none
COCCNC(=S)N/N=C/c1ccc(N2CCOCC2)cc1	FBA Mtb inh 46.1, GDH-TPI counter-1 31.1 | Mtb FBA inh conf active | GDH-TPI counter-2 active
Cc1nn(Cc2ccccc2Cl)c2sc(C(=O)Nc3ccccc3N3CCOCC3)cc12	FBA Mtb inh 97 | Mtb FBA inh conf 72 | GDH-TPI counter-2 64
O=C(N[C@@H]1c2ccccc2CC[C@@H]1OCc1ccccc1)c1ccc(-c2ccccc2)cc1	none (no result: RecA splice inh, Rv3671c protease, UGM FP inh, Mtb bLac sens)
COc1ccc(-c2ccc(C(c3c(C)[nH][nH]c3=O)c3c(C)[nH][nH]c3=O)o2)c([N+](=O)[O-])c1	none (no result: RecA splice inh, Rv3671c protease, UGM FP inh, Mtb bLac sens)
Clc1ccc(-c2nnc(-c3ccco3)o2)cc1	FBA Mtb inh 71.9 | Mtb FBA inh conf active | GDH-TPI counter-2 active
COc1cccc(C2Nc3ccccc3C(=O)N2Cc2ccccc2)c1 (centres undefined)	FBA Mtb inh 60.8 | Mtb FBA inh conf inactive | GDH-TPI counter-2 18.0
O=C(Nc1ccc2ccccc2c1)c1ccc(NS(=O)(=O)c2ccc(Br)s2)cc1	none
CSc1n[nH]c2nc3c(c(=O)n12)C1(CCCC1)Cc1ccccc1-3	none
CCc1cc(=O)n2c([nH]c3ccccc32)c1C#N	FBA Mtb inh 66 | Mtb FBA inh conf 60 | GDH-TPI counter-2 50
O=C(C1CCCN(S(=O)(=O)c2cc(Cl)ccc2Cl)C1)N1CCOCC1 (centres undefined)	none
CCCN(CCC)Cc1cc(=O)oc2cc(OC)ccc12	FBA Mtb inh 51 (no result: RecA splice inh, Rv3671c protease, UGM FP inh, GDH-TPI counter-1, Mtb bLac sens) | Mtb FBA inh conf inactive | GDH-TPI counter-2 inactive
COc1ccc2c(c1)cc(C(=O)O)n2C	FBA Mtb inh 64.5 (no result: RecA splice inh) | Mtb FBA inh conf active | GDH-TPI counter-2 active
O=C(Cc1cccs1)Nc1ccc(-c2nnc(-c3ccco3)o2)cc1	FBA Mtb inh 49.3 | Mtb FBA inh conf 82.9 | GDH-TPI counter-2 67.0
COc1ccc(N(CC(=O)N2CCOCC2)S(C)(=O)=O)cc1Cl	none
Cn1c(/C=N/Nc2nc3ccccc3[nH]2)nc2ccccc21	none
Cn1c(=O)[nH]c2c(nc(-c3ccc(Cl)cc3)n2C)c1=O	FBA Mtb inh 28.4 | Mtb FBA inh conf inactive | GDH-TPI counter-2 inactive
Cc1ccc(S(=O)(=O)N2CCOCC2)cc1C(=O)OC(C)C(=O)NC1CCCC1 (centres undefined)	none (no result: RecA splice inh)
Cc1cc(N2CCN(c3ccccc3)CC2)nc(-c2ccccc2O)n1	none (no result: RecA splice inh)
Cc1ccc2[nH]c3c(c2c1)CCN1C(=O)OC(C)(C)C31C (centres undefined)	none
Cc1ccc(CC(NC(=O)C2CCCCC2)C(=O)O)cc1 (centres undefined)	none (no result: RecA splice inh, Rv3671c protease, UGM FP inh, Mtb bLac sens)
CCC(C)NC(=O)c1cnn2c1NC(c1ccc3c(c1)OCO3)CC2C(F)(F)F (centres undefined)	none
CN1CCN(C(=S)c2ccc(-c3cccc([N+](=O)[O-])c3)o2)CC1	none (no result: RecA splice inh)
CC(=O)Nc1ccc2c(c1)C(=O)c1cccc(C(=O)O)c1-2	none (no result: RecA splice inh, Rv3671c protease, UGM FP inh, Mtb bLac sens)
CCOCCCN(Cc1ccco1)C(=O)c1cc2c(=O)[nH]c3ccc(C)cc3c2s1	FBA Mtb inh 32 | Mtb FBA inh conf inactive | GDH-TPI counter-2 inactive
C/C(=N\N=C(N)N)c1cc(Cl)ccc1Cl	none
N#Cc1c(NC(=O)c2ccc(Br)o2)n(-c2ccccc2)c2nc3ccccc3nc12	FBA Mtb inh 48.3 | Mtb FBA inh conf 33.9 | GDH-TPI counter-2 24.8
C/C=C(/C)C(=O)O[C@@H]1[C@H](OC(C)=O)c2c(ccc3ccc(=O)oc23)OC1(C)C	FBA Mtb inh 31.6, GDH-TPI counter-1 31.8 | Mtb FBA inh conf 114.8 | GDH-TPI counter-2 87.5
Cc1cc(=O)oc2cc(NC(=O)Cc3ccccc3)ccc12	FBA Mtb inh 80 | Mtb FBA inh conf active | GDH-TPI counter-2 185
Cc1c(CC(=O)O)c(=O)oc2c(C)c(OCc3c(F)cccc3Cl)ccc12	FBA Mtb inh 44 (no result: Rv3671c protease) | Mtb FBA inh conf 76 | GDH-TPI counter-2 67
O=C(CS(=O)CC(=O)Nc1cccnc1)Nc1ccc(F)cc1 (centres undefined)	none
COC(=O)c1cc2c(=O)n3ccccc3nc2n(Cc2cccnc2)c1=N	none (no result: FBA Mtb inh, GDH-TPI counter-1)
COc1ccccc1N/N=C/c1c(CO)cnc(C)c1O	none
Cc1cc(C(=O)CCC(=O)Nc2cccc(F)c2)c(C)s1	none (no result: RecA splice inh, Rv3671c protease, UGM FP inh, Mtb bLac sens)

Compound activity as filed in PubChem BioAssay.
